Results published in PubChem BioAssay AID1159580 (chemical genetic matrix, 2015).
In all, about 5,500 compounds went through this assay and about 2,000 (36%) were called active. Inconclusive results (about 18%) are left out. Cut-off read from the data, not from the text of the source: active = normalized growth mostly below about 0.91 (no sharp cut-off); inconclusive = no clear call, values can overlap the other calls; inactive = mostly above about 0.92. Some of the results follow.

Assay: chemical genetic growth profiling, strain panel (AID 1159580);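 note: tested at 20 µM; growth read once vehicle control cultures reached saturation at 30 °C; 1 = growth at the plate median or of vehicle wells; lower values mean less growth of the strain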
Conditions: S. cerevisiae deletion strains, growth OD

Measured: normalized growth

COC(=O)C1=C(C)NC(C)=C(C(=O)OCC(C)C)C1c1ccccc1[N+](=O)[O-] (centres undefined)
inactive: locus YBR171W, strain sec66, stronger effect = lower value 0.898 | locus YDL040C, strain nat1, stronger effect = lower value 0.953 | locus YDR137W, strain rgp1, stronger effect = lower value 0.866 | locus YDR159W, strain sac3, stronger effect = lower value 0.958 | locus YDR195W, strain ref2 1.06 | locus YER111C, strain swi4, stronger effect = lower value 0.945 | locus YML120C, strain ndi1, stronger effect = lower value 0.978 | locus YOR001W, strain rrp6, stronger effect = lower value 0.952 | locus YOR080W, strain dia2, stronger effect = lower value 0.958 | locus YOR290C, strain snf2, stronger effect = lower value 0.912 | locus YPL078C, strain atp4, stronger effect = lower value 0.94
active: locus YAL021C, strain ccr4, stronger effect = lower value 0.0808 | locus YAL026C, strain drs2, stronger effect = lower value 0.216 | locus YAL030W, strain snc1, stronger effect = lower value 0.239 | locus YBL061C, strain skt5, stronger effect = lower value 0.19 | locus YBR009C, strain hhf1, stronger effect = lower value 0.224 | locus YBR023C, strain chs3, stronger effect = lower value 0.176 | locus YBR231C, strain swc5, stronger effect = lower value 0.212 | locus YBR279W, strain paf1, stronger effect = lower value 0.451 | locus YCL011C, strain gbp2, stronger effect = lower value 0.257 | locus YCL016C, strain dcc1, stronger effect = lower value 0.462 | locus YCL069W, strain vba3, stronger effect = lower value 0.413 | locus YCR088W, strain abp1, stronger effect = lower value 0.39 | locus YDL005C, strain med2, stronger effect = lower value 0.193 | locus YDR001C, strain nth1, stronger effect = lower value 0.468 | locus YDR069C, strain doa4, stronger effect = lower value 0.0857 | locus YDR297W, strain sur2, stronger effect = lower value 0.167 | locus YDR334W, strain swr1, stronger effect = lower value 0.24 | locus YDR335W, strain msn5, stronger effect = lower value 0.814 | locus YDR392W, strain spt3, stronger effect = lower value 0.122 | locus YEL003W, strain gim4, stronger effect = lower value 0.463 | locus YEL037C, strain rad23, stronger effect = lower value 0.296 | locus YEL061C, strain CIN8 (second series), stronger effect = lower value 0.33 | locus YER015W, strain faa2, stronger effect = lower value 0.177 | locus YER016W, strain bim1, stronger effect = lower value 0.52 | locus YER155C, strain BEM2 (second series), stronger effect = lower value 0.259 | locus YFR010W, strain ubp6, stronger effect = lower value 0.382 | locus YGL167C, strain pmr1, stronger effect = lower value 0.214 | locus YGL173C, strain kem1, stronger effect = lower value 0.098 | locus YGL227W, strain vid30, stronger effect = lower value 0.769 | locus YGL240W, strain doc1, stronger effect = lower value 0.259 | locus YGL253W, strain hxk2, stronger effect = lower value 0.303 | locus YHR013C, strain ard1, stronger effect = lower value 0.209 | locus YHR027C, strain rpn1, stronger effect = lower value 0.164 | locus YHR030C, strain SLT2, stronger effect = lower value 0.472 | locus YHR079C, strain IRE1, stronger effect = lower value 0.385 | locus YHR142W, strain chs7, stronger effect = lower value 0.209 | locus YJL092W, strain hpr5, stronger effect = lower value 0.422 | locus YJL095W, strain BCK1 (second series), stronger effect = lower value 0.112 | locus YJL095W, strain BCK1, stronger effect = lower value 0.35 | locus YJL115W, strain asf1, stronger effect = lower value 0.424 | locus YJL129C, strain trk1, stronger effect = lower value 0.852 | locus YJL154C, strain vps35, stronger effect = lower value 0.344 | locus YJL164C, strain tpk1, stronger effect = lower value 0.16 | locus YJL166W, strain qcr8, stronger effect = lower value 0.177 | locus YJL187C, strain SWE1, stronger effect = lower value 0.206 | locus YJR066W, strain TOR1, stronger effect = lower value 0.57 | locus YKL160W, strain elf1, stronger effect = lower value 0.486 | locus YKR026C, strain gcn3, stronger effect = lower value 0.559 | locus YKR091W, strain srl3, stronger effect = lower value 0.589 | locus YLL001W, strain dnm1, stronger effect = lower value 0.42 | locus YLL026W, stronger effect = lower value 0.333 | locus YLL041C, strain sdh2, stronger effect = lower value 0.279 | locus YLR027C, strain aat2, stronger effect = lower value 0.22 | locus YLR113W, strain HOG1, stronger effect = lower value 0.308 | locus YLR221C, strain rsa3, stronger effect = lower value 0.342 | locus YLR258W, strain gsy2, stronger effect = lower value 0.209 | locus YLR262C, strain YPT6 (second series), stronger effect = lower value 0.114 | locus YLR320W, strain mms22, stronger effect = lower value 0.159 | locus YLR342W, strain FKS1, stronger effect = lower value 0.163 | locus YLR357W, strain rsc2, stronger effect = lower value 0.452 | locus YLR370C, strain arc18, stronger effect = lower value 0.273 | locus YLR384C, strain iki3, stronger effect = lower value 0.75 | locus YMR058W, strain fet3, stronger effect = lower value 0.0888 | locus YMR125W, strain sto1, stronger effect = lower value 0.462 | locus YMR129W, stronger effect = lower value 0.633 | locus YMR205C, strain PFK2, stronger effect = lower value 0.179 | locus YMR231W, strain pep5, stronger effect = lower value 0.141 | locus YNL071W, strain lat1, stronger effect = lower value 0.194 | locus YNL183C, strain NPR1, stronger effect = lower value 0.561 | locus YNL209W, strain ssb2, stronger effect = lower value 0.111 | locus YNL248C, strain rpa49, stronger effect = lower value 0.488 | locus YNL322C, strain KRE1 (second series), stronger effect = lower value 0.403 | locus YNR049C, strain mso1, stronger effect = lower value 0.551 | locus YOR070C, strain gyp1, stronger effect = lower value 0.492 | locus YOR083W, strain WHI5, stronger effect = lower value 0.43 | locus YOR106W, strain vam3, stronger effect = lower value 0.135 | locus YOR231W, strain MKK1, stronger effect = lower value 0.513 | locus YOR265W, strain rbl2, stronger effect = lower value 0.204 | locus YOR270C, strain vph1, stronger effect = lower value 0.153 | locus YPL051W, strain arl3, stronger effect = lower value 0.129 | locus YPL106C, strain sse1, stronger effect = lower value 0.299 | locus YPL240C, strain hsp82, stronger effect = lower value 0.242 | locus YPL256C, strain CLN2, stronger effect = lower value 0.415

COC(=O)C1=C(C)NC(C)=C([N+](=O)[O-])C1c1ccccc1C(F)(F)F (centres undefined)
inactive: locus YAL040C, strain CLN3, stronger effect = lower value 0.982 | locus YCL061C, strain MRC1 (second series), stronger effect = lower value 1 | locus YER002W, strain NOP16, stronger effect = lower value 0.991 | locus YGR078C, strain PAC10, stronger effect = lower value 0.94 | locus YNL175C, strain NOP13, stronger effect = lower value 0.976 | locus YNL197C, strain WHI3, stronger effect = lower value 1.04 | locus YNL224C, strain SQS1, stronger effect = lower value 0.987 | locus YNL322C, strain KRE1, stronger effect = lower value 1.01 | locus YOR083W, strain WHI5 (second series), stronger effect = lower value 1 | locus YPL055C, strain LGE1, stronger effect = lower value 1.01
